# Source: PubChem BioAssay AID540333 (Southern Research Specialized Biocontainment Screening …, 2011)
# Among all 10,000 compounds or so, about 320 (3.2%) were called active. No stated cut-off is given here; in the data, active means CPE inhibition mostly above about 9.1% (no sharp cut-off); inactive means mostly below about 7.2%. Many of the other results were omitted from the sample, so actives are more common in it than they were.
# Test: Dengue virus cytopathic effect inhibitors, cell-based, CPE readout, HTS (AID 540333)
# Details: Dengue virus CPE inhibition in host cells, at 20 µM; hits give high values
row,SMILES,CPE inhibition
1,Cc1nn(CCC(N)=O)c2nc(-c3cccs3)cc(C(F)(F)F)c12,inactive
2,O=C(N/N=C/c1cccc(O)c1)c1ccc(COc2ccccc2Br)cc1,3.17% (inactive)
3,CC(C)C(=O)NC(=S)Nc1nnn(C)n1,inactive
4,Cc1ccc(S(=O)(=O)Nc2ccc(NC(=O)Nc3ccc(F)cc3F)cc2)cc1,10.3% (inactive)
5,Cc1nn(-c2ccccc2)c(C)c1/C=N/NC(=O)CSc1nnc(SCc2cccc3ccccc23)s1,4.67% (inactive)
6,C=CCNC(=S)N/N=C/c1ccc(N(CC)Cc2ccccc2)cc1,28.3% (active)
7,Cc1ccc(C(=O)c2ccccc2C(=O)OCC(=O)NCCc2ccccc2)cc1,1.41% (inactive)
8,Cc1ccc(NC(=S)NCCc2ccc(S(N)(=O)=O)cc2)cc1C,inactive
9,O=C(CCN1C(=O)c2ccccc2C1=O)C1=NN[C@@H]2C(=O)N(c3cccc(F)c3)C(=O)[C@H]12,1.32% (inactive)
10,CN(C)c1ccc(N=Nc2ccccc2C(=O)OCC(=O)NCC2CCCCC2)cc1,0.995% (inactive)
11,Cc1ccc(N=Cc2cc3c(cc2O)OC(N)=C(C#N)C3c2ccccc2)cc1 (centres undefined),23.4% (active)
12,COC(=O)Cc1ccc2sc(-c3ccccc3)nc2c1,inactive
13,COc1ccc2[nH]c(O)c(N=NC(=N)N)c2c1,0.45% (inactive)
14,CC[C@@]12C(=O)N(c3cccc(Cl)c3)C(=O)N1[C@H](c1ccc(Br)cc1)[C@@H]1C(=O)N(C(C)(C)C)C(=O)[C@@H]12,23.6% (active)
15,CC(=O)CSc1ccc(C(=O)O)cn1,0.685% (inactive)
16,COc1cc(C)c(S(=O)(=O)N2CCN=C2c2ccccc2)cc1C,inactive
17,CCCCN(C)C(=S)Nc1ccc(Oc2ccccc2)cc1,3.21% (inactive)
18,COC(=O)c1ccc2nc(Nc3nc4ccc(F)cc4s3)sc2c1,1.64% (inactive)
19,CC1(C)C(C=C(Cl)Cl)C1C(=O)N(Cc1ccccc1Cl)C1CCS(=O)(=O)C1 (centres undefined),29.9% (active)
20,COc1ccc(-c2c(-c3cc(OC)cc(OC)c3)n(C)c3ccc(-c4ccc(N(C)C)nc4)cc23)cc1,0.63% (inactive)
21,CCC(=O)c1ccc(-c2ccccc2)cc1,inactive
22,COC(=O)[C@@]1(Cc2ccc(F)cc2)[C@H]2c3cc(C(=O)N(C)C)n(C[C@H](O)CO)c3C[C@H]2CN1C(=O)c1ccccc1,0.25% (inactive)
23,O=C(CSc1nnc(SCc2ccccc2Cl)s1)N/N=C/c1c[nH]c2ccccc12,0.645% (inactive)
24,CC(C)(Oc1ccc(Cl)cc1)C(=O)N(Cc1ccccc1)c1ccccn1,11% (active)
